Our source for the Percent Effect values is ChEMBL document CHEMBL3988442, “University of Dundee, Small-Polar-MMV Screening Library” (2021).

SMILES strings stand for the structures. For part of these data: Measured potencies and affinities stand elsewhere.

Common to all, as to design: scale not given: direction of the effect not stated beside the values
The target of test [1] is Protein translocase subunit SecA (Escherichia coli (strain K12)) (UniProt P10408). Description: Assay to Identify E. coli SecA ATPase Inhibitors. It counts as functional. To be noted: 30 µM.
Test [2] has as its target T1, Ubiquitin-activating enzyme e1, putative (Leishmania donovani (strain BPK282A1)) (UniProt E9BSI1).
T1 sequence (whole entry): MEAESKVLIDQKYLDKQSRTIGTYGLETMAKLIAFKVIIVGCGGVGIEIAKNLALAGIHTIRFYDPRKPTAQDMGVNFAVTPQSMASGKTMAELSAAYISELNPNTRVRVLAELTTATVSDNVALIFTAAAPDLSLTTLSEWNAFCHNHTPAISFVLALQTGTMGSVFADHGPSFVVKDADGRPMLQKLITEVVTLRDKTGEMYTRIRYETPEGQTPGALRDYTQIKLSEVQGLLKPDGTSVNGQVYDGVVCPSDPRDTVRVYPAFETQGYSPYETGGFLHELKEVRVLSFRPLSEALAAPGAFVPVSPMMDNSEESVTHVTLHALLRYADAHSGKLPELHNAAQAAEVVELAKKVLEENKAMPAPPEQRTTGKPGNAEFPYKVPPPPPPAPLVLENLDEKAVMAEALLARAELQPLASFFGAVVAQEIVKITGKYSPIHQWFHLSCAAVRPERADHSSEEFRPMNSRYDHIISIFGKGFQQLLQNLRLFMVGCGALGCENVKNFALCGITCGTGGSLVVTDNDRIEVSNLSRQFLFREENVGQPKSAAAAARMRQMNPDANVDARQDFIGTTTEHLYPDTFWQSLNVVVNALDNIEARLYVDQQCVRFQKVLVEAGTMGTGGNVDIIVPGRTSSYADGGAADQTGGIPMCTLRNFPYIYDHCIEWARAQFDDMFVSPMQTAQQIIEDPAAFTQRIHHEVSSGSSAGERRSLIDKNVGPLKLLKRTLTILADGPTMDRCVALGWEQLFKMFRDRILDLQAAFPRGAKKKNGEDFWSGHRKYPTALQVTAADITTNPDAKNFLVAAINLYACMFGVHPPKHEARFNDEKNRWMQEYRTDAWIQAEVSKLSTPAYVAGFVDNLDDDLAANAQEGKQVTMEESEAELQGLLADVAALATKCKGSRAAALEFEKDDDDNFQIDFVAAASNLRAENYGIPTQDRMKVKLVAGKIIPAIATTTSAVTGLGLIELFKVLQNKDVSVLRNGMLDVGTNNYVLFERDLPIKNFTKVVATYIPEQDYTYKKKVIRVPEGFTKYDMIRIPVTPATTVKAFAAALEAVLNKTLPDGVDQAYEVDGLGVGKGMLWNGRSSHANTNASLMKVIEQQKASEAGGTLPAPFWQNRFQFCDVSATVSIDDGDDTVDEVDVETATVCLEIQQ
Description: Leishmania donovani Ubiquitin Activating Enzyme (LdE1). It counts as functional. To be noted: 30 µM.

Test [3] deals with Sialic acid-binding Ig-like lectin 9 (Homo sapiens) (UniProt Q9Y336). Description: Hs-Siglec9 ALPHAscreen SOP 20170721. To be noted: 10 µM. On the technique in general: In Alpha technology, singlet oxygen from a donor bead excites a nearby acceptor bead.
Another test concerns Trypanosoma cruzi. Description: Trypanosoma cruzi phosphomannomutase and mannose-1-phosphate guanylyltransferase assay. Type of test: functional. To be noted: 10 µM.
Test [4] addresses T2, Arginase-2, mitochondrial (Homo sapiens) (UniProt P78540).
T2 sequence (whole entry): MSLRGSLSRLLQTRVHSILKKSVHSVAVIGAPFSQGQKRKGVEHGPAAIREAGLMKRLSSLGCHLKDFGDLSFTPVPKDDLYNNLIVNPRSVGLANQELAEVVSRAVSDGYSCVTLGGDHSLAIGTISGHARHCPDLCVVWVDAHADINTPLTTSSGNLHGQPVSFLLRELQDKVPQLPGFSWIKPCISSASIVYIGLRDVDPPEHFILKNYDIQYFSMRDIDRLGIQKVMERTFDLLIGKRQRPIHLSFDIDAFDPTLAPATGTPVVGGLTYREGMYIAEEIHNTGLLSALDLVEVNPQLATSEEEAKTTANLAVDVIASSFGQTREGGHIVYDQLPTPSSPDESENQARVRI
Description: in vitro enzyme assay to detect the production of urea directly proportional to the activity of Arginase II. Also: in the data most compounds retested in dose-response had high values. To be noted: 33.3 µM. Type of test: functional.

In test [5] the target is T3, Proteasome subunit beta (Trypanosoma cruzi) (UniProt O96673).
T3 sequence (whole entry): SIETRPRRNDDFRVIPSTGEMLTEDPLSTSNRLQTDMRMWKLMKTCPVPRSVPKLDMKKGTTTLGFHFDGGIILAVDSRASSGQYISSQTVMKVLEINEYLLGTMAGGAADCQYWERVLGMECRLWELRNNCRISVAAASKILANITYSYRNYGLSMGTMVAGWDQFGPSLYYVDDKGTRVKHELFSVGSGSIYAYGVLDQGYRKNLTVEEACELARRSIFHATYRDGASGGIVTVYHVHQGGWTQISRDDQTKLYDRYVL
Description: Trypanosoma cruzi proteasome chymotrypsin-like activity (TcProtChymo) assay. Also: in the data most compounds retested in dose-response had high values. To be noted: 9.37 µM. Type of test: functional.

The next test is filed under the species Homo sapiens. Description: To identify inhibition of the IFN signalling (Jak-Stat) pathway via expression of an eGFP reporter gene under the control of an IFN-stimulated response element (ISRE) containing MxA promoter. To be noted: 30 µM. It counts as functional. (Reporter assays use an easily measured gene product as a stand-in for the process of interest.)

For test [6], the target named is T4, Tyrosyl-tRNA synthetase, putative (Trypanosoma cruzi (strain CL Brener)) (UniProt Q4DSP6).
T4 sequence (whole entry): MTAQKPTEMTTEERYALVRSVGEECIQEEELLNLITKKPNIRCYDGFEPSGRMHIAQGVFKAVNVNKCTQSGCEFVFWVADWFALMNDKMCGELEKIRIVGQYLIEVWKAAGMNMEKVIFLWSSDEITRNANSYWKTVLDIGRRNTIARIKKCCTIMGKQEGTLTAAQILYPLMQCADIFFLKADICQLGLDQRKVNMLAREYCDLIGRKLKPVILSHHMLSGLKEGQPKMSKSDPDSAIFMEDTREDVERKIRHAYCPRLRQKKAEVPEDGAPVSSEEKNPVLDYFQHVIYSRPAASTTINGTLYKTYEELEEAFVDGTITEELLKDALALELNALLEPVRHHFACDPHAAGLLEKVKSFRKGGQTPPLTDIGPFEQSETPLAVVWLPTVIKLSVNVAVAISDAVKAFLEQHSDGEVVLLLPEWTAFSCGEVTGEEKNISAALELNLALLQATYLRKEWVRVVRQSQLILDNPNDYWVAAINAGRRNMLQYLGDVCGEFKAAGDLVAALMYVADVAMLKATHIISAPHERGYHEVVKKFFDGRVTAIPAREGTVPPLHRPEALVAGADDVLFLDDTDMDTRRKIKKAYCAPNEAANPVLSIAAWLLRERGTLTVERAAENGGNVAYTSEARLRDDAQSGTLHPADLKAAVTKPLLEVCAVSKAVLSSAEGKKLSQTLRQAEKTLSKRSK
Description: Trypanosoma cruzi tyrosyl tRNA synthetase (TcYRS) _High Tyrosine SOP. Also: in the data most compounds retested in dose-response had high values. It counts as functional. To be noted: 30 µM.

In test [7] the target is T4, Tyrosyl-tRNA synthetase, putative (Trypanosoma cruzi (strain CL Brener)). Description: Trypanosoma cruzi tyrosyl tRNA synthetase (TcYRS) SOP. Type of test: functional. To be noted: 30 µM.
Test [8] concerns the target Chromo domain-containing protein 1 (Saccharomyces cerevisiae (strain ATCC 204508 / S288c) (Baker's yeast)) (UniProt P32657). Description: ScCHD-1 Enzyme Inhibition Assay. Also: in the data most compounds retested in dose-response had high values. To be noted: 30 µM. Type of test: functional.

Chromo domain-containing protein 1 (Saccharomyces cerevisiae (strain ATCC 204508 / S288c) (Baker's yeast)), sequence (P32657 whole entry, the tested form may be a part): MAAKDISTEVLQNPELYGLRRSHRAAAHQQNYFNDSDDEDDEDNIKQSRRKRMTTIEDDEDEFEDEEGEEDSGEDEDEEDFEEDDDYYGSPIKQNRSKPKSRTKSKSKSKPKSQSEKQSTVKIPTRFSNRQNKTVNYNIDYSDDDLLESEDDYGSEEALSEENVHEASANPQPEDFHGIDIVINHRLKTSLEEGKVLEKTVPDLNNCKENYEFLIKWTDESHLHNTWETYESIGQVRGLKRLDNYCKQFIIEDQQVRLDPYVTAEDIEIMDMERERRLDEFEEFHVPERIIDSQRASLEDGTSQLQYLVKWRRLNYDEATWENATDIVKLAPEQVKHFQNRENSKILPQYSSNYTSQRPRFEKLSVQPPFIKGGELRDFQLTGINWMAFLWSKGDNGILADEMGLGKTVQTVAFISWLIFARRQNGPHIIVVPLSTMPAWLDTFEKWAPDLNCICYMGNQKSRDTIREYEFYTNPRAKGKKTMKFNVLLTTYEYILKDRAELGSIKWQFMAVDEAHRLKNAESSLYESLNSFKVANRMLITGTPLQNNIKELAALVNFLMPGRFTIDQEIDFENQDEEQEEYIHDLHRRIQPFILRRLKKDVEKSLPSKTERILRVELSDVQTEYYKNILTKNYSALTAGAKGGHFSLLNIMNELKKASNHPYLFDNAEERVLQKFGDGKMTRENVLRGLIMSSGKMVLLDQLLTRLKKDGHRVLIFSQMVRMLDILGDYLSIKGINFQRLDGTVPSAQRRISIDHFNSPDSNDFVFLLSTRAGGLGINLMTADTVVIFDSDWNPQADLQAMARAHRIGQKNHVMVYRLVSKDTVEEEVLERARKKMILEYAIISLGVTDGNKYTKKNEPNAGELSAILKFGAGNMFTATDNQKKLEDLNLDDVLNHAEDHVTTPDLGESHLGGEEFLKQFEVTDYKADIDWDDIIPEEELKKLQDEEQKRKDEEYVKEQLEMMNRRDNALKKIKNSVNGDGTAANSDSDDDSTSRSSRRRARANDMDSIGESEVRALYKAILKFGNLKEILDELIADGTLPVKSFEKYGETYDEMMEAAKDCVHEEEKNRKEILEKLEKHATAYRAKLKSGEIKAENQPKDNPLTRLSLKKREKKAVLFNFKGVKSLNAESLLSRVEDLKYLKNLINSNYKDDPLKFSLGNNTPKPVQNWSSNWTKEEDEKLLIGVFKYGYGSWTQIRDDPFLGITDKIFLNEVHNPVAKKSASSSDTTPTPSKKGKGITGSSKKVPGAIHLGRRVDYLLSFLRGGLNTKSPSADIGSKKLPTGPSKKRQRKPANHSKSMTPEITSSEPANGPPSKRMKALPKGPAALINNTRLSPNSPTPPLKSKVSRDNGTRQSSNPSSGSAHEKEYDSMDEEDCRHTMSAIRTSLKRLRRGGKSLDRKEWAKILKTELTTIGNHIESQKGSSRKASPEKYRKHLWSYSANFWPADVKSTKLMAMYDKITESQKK
Sialic acid-binding Ig-like lectin 9 (Homo sapiens), sequence (Q9Y336 whole entry): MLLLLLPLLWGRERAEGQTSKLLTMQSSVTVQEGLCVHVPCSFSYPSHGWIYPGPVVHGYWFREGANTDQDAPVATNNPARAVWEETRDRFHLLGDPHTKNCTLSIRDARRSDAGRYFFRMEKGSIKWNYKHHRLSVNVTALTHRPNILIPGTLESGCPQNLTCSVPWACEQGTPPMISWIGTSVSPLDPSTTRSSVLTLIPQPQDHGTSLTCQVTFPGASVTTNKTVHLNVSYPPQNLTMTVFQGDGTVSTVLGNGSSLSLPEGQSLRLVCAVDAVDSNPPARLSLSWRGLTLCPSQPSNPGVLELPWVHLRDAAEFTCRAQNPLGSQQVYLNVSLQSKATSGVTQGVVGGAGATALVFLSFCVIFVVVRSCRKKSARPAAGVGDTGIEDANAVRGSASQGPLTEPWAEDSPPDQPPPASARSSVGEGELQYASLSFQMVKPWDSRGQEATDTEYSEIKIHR
Protein translocase subunit SecA (Escherichia coli (strain K12)), sequence (P10408 whole entry): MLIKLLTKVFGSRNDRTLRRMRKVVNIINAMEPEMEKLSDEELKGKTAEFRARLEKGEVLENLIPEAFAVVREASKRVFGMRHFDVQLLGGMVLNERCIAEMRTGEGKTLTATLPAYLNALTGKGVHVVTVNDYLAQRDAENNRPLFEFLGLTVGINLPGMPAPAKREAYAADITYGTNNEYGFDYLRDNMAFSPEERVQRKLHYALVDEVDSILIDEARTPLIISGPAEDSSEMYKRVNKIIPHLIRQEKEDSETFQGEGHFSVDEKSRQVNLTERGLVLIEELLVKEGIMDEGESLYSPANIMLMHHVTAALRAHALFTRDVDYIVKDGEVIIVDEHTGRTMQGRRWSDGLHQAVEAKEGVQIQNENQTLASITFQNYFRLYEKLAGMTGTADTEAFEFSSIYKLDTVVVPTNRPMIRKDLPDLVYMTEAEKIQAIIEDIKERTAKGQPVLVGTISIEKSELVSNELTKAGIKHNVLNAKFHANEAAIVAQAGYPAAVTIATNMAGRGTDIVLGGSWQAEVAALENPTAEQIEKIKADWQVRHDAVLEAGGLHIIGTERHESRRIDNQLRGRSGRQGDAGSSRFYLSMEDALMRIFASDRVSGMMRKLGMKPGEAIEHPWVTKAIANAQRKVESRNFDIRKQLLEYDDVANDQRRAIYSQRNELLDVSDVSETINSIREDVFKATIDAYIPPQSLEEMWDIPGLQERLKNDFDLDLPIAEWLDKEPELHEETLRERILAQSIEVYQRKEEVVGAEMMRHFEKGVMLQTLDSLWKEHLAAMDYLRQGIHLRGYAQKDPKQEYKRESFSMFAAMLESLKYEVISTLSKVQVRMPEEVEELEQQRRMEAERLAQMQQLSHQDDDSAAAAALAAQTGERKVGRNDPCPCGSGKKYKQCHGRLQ

For the compound `CCOC1COC2(CCN(Cc3ccc4c(c3)OCO4)CC2)C1` (stereo not given), the Percent Effect in [1] was -2.81%; in [2], 19.5%; in test [3], 5.28%; with Trypanosoma cruzi, -1.13%; in test [4] it was 3.65%; in test [5] it was 5.06%. For the same compound, the Percent Effect in the test filed under Homo sapiens is 17.9%; in test [6], 8.7%; in test [7] it was 12.5%; in test [8], -4.64%.

Consider `CC(C)C(NC(=O)Cn1ccc(=O)n(C)c1=O)c1ccc(F)cc1` (stereo not given), for which the Percent Effect in test [1] was 1.48%; in test [2] it was 18.2%; in test [3], -2.41%; in the test with Trypanosoma cruzi, -7.09%; in [4], 5.53%; in test [5], 7.19%. Further, the Percent Effect in the test filed under Homo sapiens is 22.3%; in [6], 6.86%; in test [7], 18.8%; in test [8], -8.33%.

With `CCN(CC1CCOC1)C(=O)Nc1ccc(-n2cncn2)nc1` (stereo not given), the Percent Effect in [1] was -3.32%; in [2], 5.13%; in [3], -0.956%; with Trypanosoma cruzi it was -12.7%; in test [4], 0%; in [5] it was 9.3%. Besides, the Percent Effect in the test filed under Homo sapiens was 5.11%; in test [6], 4.31%; in [7], 10.8%; in [8], -5.86%.

Take `CCn1ccnc1CNCC1CCN(CC(O)c2ccccc2)CC1` (stereo not given): the Percent Effect is -3.91% in test [1]; -5.13% in [2]; -9.4% in test [3]; 5.92% in the test with Trypanosoma cruzi; 11.9% in test [4]; -2.13% in [5]. In addition, the Percent Effect is 4.15% in the test filed under Homo sapiens, 3.35% in [6], 6.02% in test [7] and -1.13% in test [8].

For the compound `CC(C)n1[nH]c(=O)c2c1NC(=O)CC2c1cccc(OC(F)F)c1` (stereo not given), the Percent Effect was -3.01% in test [1]; 2.7% in test [2]; -4.26% in test [3]; -8.63% in the test on Trypanosoma cruzi; -1.75% in test [4]; 16.1% in test [5]. The Percent Effect in the test listed under Homo sapiens was 27.6%; in [6], 1.6%; in test [7] it was 2.44%; in test [8], -5.54%.

Turning to `Cc1oncc1C(=O)NCc1cc(=O)n2c(n1)CN(C)CCC2`, the Percent Effect was -1.85% in [1]; 6.49% in test [2]; -2.27% in test [3]; -8.28% with Trypanosoma cruzi; 4.86% in [4]; 24.6% in [5]. The Percent Effect in the test listed under Homo sapiens was 12.2%; in test [6], 2.63%; in test [7], 12.8%; in test [8] it was -1.21%.

`Cc1cccc(CN2C[C@@H]3CN(C(=O)[C@H]4CCCO4)C[C@@H]3C2=O)c1`: the Percent Effect in [1] is -6.54%; in test [2], 24.7%; in test [3], 2.65%; in the test with Trypanosoma cruzi, 3%; in [4] it was -2.28%; in test [5] it was 16.4%. Also, the Percent Effect in the test listed under Homo sapiens is 5.56%; in test [6], 9.66%; in test [7], 20%; in [8], -6.96%.

As to `CC(C)c1nc(CC(=O)N2CCCC(n3cncn3)C2)cs1` (stereo not given), the Percent Effect in test [1] was -0.0395%; in test [2] it was 20.5%; in test [3], -14.2%; with Trypanosoma cruzi, 4.6%; in test [4] it was 8.2%; in test [5] it was 14.2%. Moreover, the Percent Effect in the test filed under Homo sapiens was 24%; in test [6], 1.44%; in test [7] it was 22.9%; in [8], -5.56%.

Regarding `COc1ccc(CN2CCN(C(C)=O)CC3(CC(=O)N(C)C3)C2)cc1` (stereo not given), the Percent Effect in test [1] was -0.72%; in test [2], 14.3%; in test [3] it was 1.28%; in the test with Trypanosoma cruzi, -0.375%; in [4], 2.28%; in test [5], 6.44%. Moreover, the Percent Effect in the test listed under Homo sapiens is 4.32%; in test [6] it was 12.6%; in [7], 20%; in [8], -6.64%.

Take `O=S(=O)(c1ccccc1)N1CCCCC1c1cc[nH]n1` (stereo not given): the Percent Effect in [1] is -1.23%; in test [2], 9.33%; in [3], -5.11%; in the test on Trypanosoma cruzi it was -6.71%; in test [4], -1.77%; in [5], 13.5%. For the same compound, the Percent Effect in the test filed under Homo sapiens is 19.2%; in test [6], -3.17%; in test [7] it was 0%; in [8], -28%.

On to `CN1CC(c2ccccc2)CC12CCN(C(=O)c1ccc(F)cc1)CC2` (stereo not given), for which the Percent Effect was -9.69% in test [1]; 0% in test [2]; 9.54% in test [3]; -2.04% in the test on Trypanosoma cruzi; 2.45% in [4]; 6.34% in test [5]. The Percent Effect was 16.1% in the test filed under Homo sapiens, 0.532% in test [6], 2.44% in [7] and -1.53% in test [8].

On to `COc1ncc(C2(O)CCN(Cc3c(F)cccc3F)CC2)c(OC)n1`, for which the Percent Effect in test [1] is -3.32%; in test [2], 9.33%; in [3], -4.97%; in the test with Trypanosoma cruzi, 1.97%; in [4], -4.87%; in [5], 13.3%. Further, the Percent Effect in the test filed under Homo sapiens is 15.3%; in [6], 2.12%; in [7], 0%; in test [8] it was -21.1%.
